PubChem BioAssay AID624330 (Southern Research Specialized Biocontainment Screening …, 2012)
Among all 340,000 compounds or so, about 2,100 (0.62%) were called active.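 The calls were made as follows: active = first-screen hits whose inhibition reached a set limit at any dose in the follow-up dose series; inconclusive = inhibition above the set first-screen limit but never retested; inactive = the rest.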 The list is a sample of the results. Measured potencies and affinities stand elsewhere.

Biological target: Rac GTPase-activating protein 1 (Homo sapiens) (UniProt Q9H0H5)
Experiment: MgcRacGAP GTPase-activating activity inhibitors, confirmation, biochemical, ADP Hunter fluorescence, primary and confirmatory (AID 624330);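 also: fluorescence reports GDP produced by GAP-driven GTP hydrolysis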
Details: MgcRacGAP-stimulated Rac1 GTP hydrolysis, at 30 µM, stronger effect = higher value, GST-tagged Rac1 F28L mutant substrate

Sequence of Rac GTPase-activating protein 1 (Homo sapiens) (Q9H0H5 whole entry, looked up): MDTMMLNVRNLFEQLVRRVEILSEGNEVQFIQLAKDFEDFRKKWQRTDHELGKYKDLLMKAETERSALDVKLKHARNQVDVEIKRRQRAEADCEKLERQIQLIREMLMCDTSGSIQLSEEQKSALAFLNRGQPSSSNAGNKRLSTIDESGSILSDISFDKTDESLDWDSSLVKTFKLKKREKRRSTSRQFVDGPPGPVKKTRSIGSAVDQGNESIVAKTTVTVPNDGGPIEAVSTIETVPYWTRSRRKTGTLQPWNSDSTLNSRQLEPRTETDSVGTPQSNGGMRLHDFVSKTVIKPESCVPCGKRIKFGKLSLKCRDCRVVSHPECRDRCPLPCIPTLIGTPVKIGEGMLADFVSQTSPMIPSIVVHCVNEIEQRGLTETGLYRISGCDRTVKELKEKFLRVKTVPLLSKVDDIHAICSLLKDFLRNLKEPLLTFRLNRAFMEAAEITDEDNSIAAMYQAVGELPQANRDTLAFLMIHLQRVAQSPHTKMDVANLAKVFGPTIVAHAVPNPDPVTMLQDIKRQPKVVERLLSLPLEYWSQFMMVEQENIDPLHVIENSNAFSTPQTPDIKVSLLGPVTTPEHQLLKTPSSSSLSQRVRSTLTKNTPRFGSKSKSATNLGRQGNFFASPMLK

inhibition, inactive:
C=CCNC(=O)C(=O)N/N=C/c1cccc(Br)c1 5.98%, O=C(O)c1ccccc1-c1c2cc(I)c(=O)c(I)c-2oc2c(I)c(O)c(I)cc12 28.3%, O=c1ccc2c(-c3ccccc3S(=O)(=O)O)c3ccc(O)c(O)c3oc-2c1O 42.2%, O=C(NCc1ccccc1)c1onc(CS(=O)(=O)c2ccccn2)c1C(=O)NCc1ccccc1 -5.99%, NC(=O)C(c1ccc(Cl)cc1)c1ccc(Sc2ccc(Cl)cc2)nn1 (stereo not given) 11.6%, Nc1cccc(C(=O)Nc2cccc3ncccc23)c1 -7.17%, O=C1/C(=C/c2ccccc2)CN(C(=O)CCN2CCOCC2)C/C1=C\c1ccccc1 27.7%, C=CC(=O)N1C/C(=C/c2ccc(F)cc2)C(=O)/C(=C\c2ccc(F)cc2)C1 13.1%, CCN(CC)CCC(=O)N1c2ccccc2Sc2ccc(Cl)cc21 2.76%, C=CC(=O)N1C/C(=C/c2ccc(Cl)cc2)C(=O)/C(=C\c2ccc(Cl)cc2)C1 13.6%, C=CC(=O)N1C/C(=C/c2ccccc2)C(=O)/C(=C\c2ccccc2)C1 26.6%, O=C(CCC(=O)N1CCOCC1)Nc1ccc(Cl)c(Cl)c1 5.89%, CCOC(=O)N1C/C(=C\c2ccccc2)C(=O)/C(=C/c2ccccc2)C1 12.1%, O=C(/C=C/c1ccc(Cl)c(Cl)c1)N1CCOCC1 -0.69%, O=C(Nc1ccc(N2CCOCC2)cc1)c1ccc(Cl)c(S(=O)(=O)N2CCCCC2)c1 0.26%, CC1CC(=O)C2=C(C1)Nc1nc3ccccc3n1C2c1cccnc1 (stereo not given) 6.35%, O=C(COc1cccc2cccnc12)Nc1cccc(S(=O)(=O)N2CCCC2)c1 7.88%, CCCCCCc1ccc(N2C[C@H](Cc3ccccc3)[C@@H](CC(=O)Nc3ccccc3)C2=O)cc1 3.37%, COc1cc(OC)c(N(C)C(=O)c2cn(C)c(=O)c3cc(OC)c(OC)cc23)cc1Cl 9.25%, COC(=O)c1ccc(CNC(=O)C2CCC(=O)N(CCN3CCOCC3)C2)cc1 (stereo not given) 6.54%, CCOC(=O)N1CCC(Nc2c([N+](=O)[O-])cc(C(=O)O)cc2[N+](=O)[O-])CC1 9.55%, Cc1ccc(NC(=O)COC(=O)COc2cccc3c2OC(C)(C)C3)cc1S(=O)(=O)N1CCOCC1 5.48%, CC1=C(C(=O)N(C)C)CC(CC(=O)NCCN2CCOCC2)C(=O)N1CCC1=CCCCC1 (stereo not given) 19.4%, O=C1/C(=C\c2ccccc2)CCC/C1=C/c1ccccc1 -6.55%, COc1ccc(OC(=O)N2C/C(=C/c3ccccc3)C(=O)/C(=C\c3ccccc3)C2)cc1 -4.51%
